# “And” between values parts separate entries of the source, which are not always exact repeats. Equal values may be shown once. Where a name gives a salt, the structure may show the parent alone.
# Key:
# Assay in all cases: cell viability relative to vehicle control; higher = less cytotoxic
# Conditions in all cases: 10 µM
# K562 = system: K562
# How it was run: (§1)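 Each screen used CRISPR-edited mutant and wild-type clones from four leukaemia lines. Compounds were acoustically dispensed at a single 10 µM dose, and CellTiter-Glo luminescence was read after 48 h with the supernatant first removed. Viability was analysed in Genedata Screener and given as percent of the on-plate vehicle control.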
# MARIMO = system: MARIMO
# How it was run: as §1
# MOLM14 = system: MOLM14
# How it was run: as §1
# OCI-AML2 = system: OCI-AML2
# How it was run: as §1
Compound,cell viability (K562; SRSF2 genotype: SRSF2 P95H/wt),cell viability (K562; SRSF2 genotype: SRSF2 wt/wt) [%],cell viability (MARIMO; SRSF2 genotype: SRSF2 P95H/wt) [%],cell viability (MARIMO; SRSF2 genotype: SRSF2 wt/wt) [%],cell viability (MOLM14; SRSF2 genotype: SRSF2 P95H/wt) [%],cell viability (MOLM14; SRSF2 genotype: SRSF2 wt/wt) [%],cell viability (OCI-AML2; SRSF2 genotype: P95H/wt) [%],cell viability (OCI-AML2; SRSF2 genotype: wt/wt) [%]
CN1[C@@H]2CC[C@H]1C[C@@H](OC(=O)c1c[nH]c3ccccc13)C2 [Tropisetron HCl],97.5% and 100%,96.6,102,102,104,102,101,105
"CC(=O)Oc1ccccc1C(=O)Nc1ncc([N+](=O)[O-])s1 [Nitazoxanide (Alinia, Annita)]",78.4% and 85.8%,78.4,94.8,90.9,92.5,89.7,87.5,85.5
CN(C)c1cc(NC(=O)CNC(C)(C)C)c(O)c2c1CC1CC3C(N(C)C)C(=O)C(C(N)=O)=C(O)C3(O)C(=O)C1=C2O (stereo not drawn) [Tigecycline],94.1%,97.6,94.9,97.2,99.2,96.9,106,95.7
Cc1ccc2c(c1)c1c(n2CCc2ccc(C)nc2)CCN(C)C1 [Latrepirdine 2HCl],88.7% and 89.9%,80.2,73.8,82,74.4,84.6,73.7,76
CC(C)CC(NC(=O)C(Cc1ccccc1)CC(O)C(Cc1ccccc1)NC(=O)OC(C)(C)C)C(=O)NC(Cc1ccccc1)C(N)=O (stereo not drawn),106% and 109%,111,106,99.5,108,106,112,120
Cc1ccccc1C(OCCN(C)C)c1ccccc1 (stereo not drawn) [Orphenadrine Hydrochloride],99.9% and 97.1%,101,86.2,92.2,100,103,101,98.8
O=C1N=C(N2CCOCC2)CN1c1ccc(Cl)cc1,107% and 99%,94.4,99.3,111,94.8,104,95.4,86.8
CNC(=O)c1ccccc1Nc1cc(Nc2ccc(N3CCOCC3)cc2OC)ncc1C(F)(F)F,77.7% and 90%,82.8,38.6,35.2,11.4,11.4,21.3,26.5
O=C(Nc1ccncc1)c1cc([N+](=O)[O-])ccc1Cl,102% and 101%,91.5,106,102,70.5,106,83.2,73.9
CC(O)c1cc(C(=O)N[C@@H](C)Cn2ccc(-c3ccc(C#N)c(Cl)c3)n2)n[nH]1 (stereo partly drawn),87.9% and 91.4%,93.3,90.6,93.5,98.8,98,91.4,102
O=C1C(=O)c2ccccc2C(O)=C1C1CCC(c2ccc(Cl)cc2)CC1 (stereo not drawn) [Atovaquone (Atavaquone)],87.9% and 81.8%,79.7,87.9,95.8,84.7,88.7,84.8,90.1

# — the supplement of paper PMC10981050
